Article PMC13494018
Values without a mark were called inactive. How the calls were made is not given here.

B1: design_620_fbd04095-bef7-46a9-992d-f2cb8915922f_1411_dldesign_0_cycle1_af2pred (protein)
chain: DELTKLAQEAADAAVRAMEAGRYLPLEEANALINEVIKLYQKASEAAVAGKLEEAKKYAKEAKAKAKEIEELAEKRRA
B2: design_620_fbd04095-bef7-46a9-992d-f2cb8915922f_839_dldesign_0_cycle1_af2pred (protein)
chain: MSWSEKAAEAAIKRLKELAKKAVSEGGKYAELAAAAARNAALLSYAAGPEMAKKAIKVFKEAAKLYPELAPAMEQAIALIESLL
B3: design_620_fbd04095-bef7-46a9-992d-f2cb8915922f_1337_dldesign_0_cycle1_af2pred (protein)
chain: ADAATQAAIDANAAQAERALAAARADPAALPYAQAAIRNLELIAAGASPETQARGLARAEALRAALAAARAAA
B4: design_620_fbd04095-bef7-46a9-992d-f2cb8915922f_1750_dldesign_0_cycle1_af2pred (protein)
chain: DPAKELARRVVEANLKQLKKLLEEAGKASTEEGKKLAKEAIEKVEKLKKEALASSAAEATALTVKAIEEASKALREIKKLK
B5: design_620_fbd04095-bef7-46a9-992d-f2cb8915922f_1739_dldesign_0_cycle1_af2pred (protein)
chain: AEAAELLAQLQAATAAAQAAAAAGDAAAANAHLAQAVELASQIHRVGDAAQRAQANQLLAQASRAAIAANAAAAA
B6: design_620_fbd04095-bef7-46a9-992d-f2cb8915922f_814_dldesign_0_cycle1_af2pred (protein)
chain: SALSIAQLAASTQAVMKRAAKEVKGELAKKIKEAAKLAATGEKAKEAAALLKEAAKEAPEELKPLVASAAKHAELLVAAS
B7: design_620_fbd04095-bef7-46a9-992d-f2cb8915922f_592_dldesign_0_cycle1_af2pred (protein)
chain: SMAEEAARAEKAAAFREQAEAILAQAQANAADAEKLQQLGQQAVELAEEAAALGDQEAAQAALRAAAQINALLVQAQ
B8: design_620_fbd04095-bef7-46a9-992d-f2cb8915922f_1420_dldesign_0_cycle1_af2pred (protein)
chain: KQKYVNAIKANAKNLELIAEGAAQVDPALAKEAKAAAEKAKAKAEEAKKSTAEEAAALRKEVQAALAALSRALIAAAA
B9: design_620_fbd04095-bef7-46a9-992d-f2cb8915922f_687_dldesign_0_cycle1_af2pred (protein)
chain: ATAAEAAALRDAGVAAANSAAAAAKAGNTTAAGELLTEAVKLAAQLAALGDEAGAAEVRAAIAASSKTIIAAQAA
B10: design_620_fbd04095-bef7-46a9-992d-f2cb8915922f_1150_dldesign_0_cycle1_af2pred (protein)
chain: MRERIEKVEKEAKEAYEATKKAAAAQGEAGKIIAAAADAALKRLEEAAKKAKEALEEGDLESAEKYLKEAEAQLETIKVLKESAE
B11: design_620_fbd04095-bef7-46a9-992d-f2cb8915922f_846_dldesign_0_cycle1_af2pred (protein)
chain: AADALAGAKAALNTIKAAETNAKKLDAAGAEAQYKLAKVALESAKVHAAKLGEEGKKIAEEAKKALAATKAVAEAKKAA
B12: design_620_fbd04095-bef7-46a9-992d-f2cb8915922f_936_dldesign_0_cycle1_af2pred (protein)
chain: LTPLEKAEAAKAKADKLYEAAQKATKAEAASLYGEAAVEYAKAAAYYLRAGDAAAAAAAQANLKTAVAKSQALVAA
B13: design_620_fbd04095-bef7-46a9-992d-f2cb8915922f_946_dldesign_0_cycle1_af2pred (protein)
chain: AAALEAARRVAYGQMVLGKMKADEGLKKAESGEDLEGGIKMAEEGLKLAKEYAEYDPVKGGAAAKEIGAKLKKMKELAKKAK
B14: design_620_fbd04095-bef7-46a9-992d-f2cb8915922f_1232_dldesign_0_cycle1_af2pred (protein)
chain: SERHQQLVDFMVAAGQVALTNLAGALRTAEIVARTDPAAAVEGAKKIRELAAKTTPEDAAKMNAVADHALAAAA
B15: design_620_fbd04095-bef7-46a9-992d-f2cb8915922f_681_dldesign_0_cycle1_af2pred (protein)
chain: AAAEAAAAAAAAAAAAEAAARAARGREIMVRTVEAIVRQARASPDGLRLARIALRVAESAGDEEAIALARAALAELEAA
B16: design_620_fbd04095-bef7-46a9-992d-f2cb8915922f_1144_dldesign_0_cycle1_af2pred (protein)
chain: DPARQATINALIKAAAEAAKLGDTALSQAAVEAAVALASAKTQEELDAAQKEADAVLAAAAKRKAAAAAA
B17: design_620_fbd04095-bef7-46a9-992d-f2cb8915922f_1723_dldesign_0_cycle1_af2pred (protein)
chain: SAAAQQAAWQTYVDAAAEMSKLRREALASGDPEVKEKAIEEIKALADKAAANPAAAAAAKLAGENMTAALTES
B18: design_620_fbd04095-bef7-46a9-992d-f2cb8915922f_790_dldesign_0_cycle1_af2pred (protein)
chain: AKAKELAKKAEKALKAAKEAAKLKPEEAAAKANKELGKVLEAQKKAVEAGAPQEALDKINAVATEIAKIALEAAKAA
B19: design_620_fbd04095-bef7-46a9-992d-f2cb8915922f_868_dldesign_0_cycle1_af2pred (protein)
chain: MEEERREELRRKAEEYIAQAEALAAQTSPSAQLLVSNLARQARRLAEAGDYEGALEVARAALEGAQAMAAQQ
B20: design_620_fbd04095-bef7-46a9-992d-f2cb8915922f_1742_dldesign_0_cycle1_af2pred (protein)
chain: AAAVATAAAQAFLAQAEKNLAAAKAALKAGDYEAAIKHAQAAIGSAQSAKLAAQSAGDAALAAQADKVIAEAKKVLAEAEKALKEA

Molecular target: CD276, Q5ZPR3
Sequence (Q5ZPR3 whole entry): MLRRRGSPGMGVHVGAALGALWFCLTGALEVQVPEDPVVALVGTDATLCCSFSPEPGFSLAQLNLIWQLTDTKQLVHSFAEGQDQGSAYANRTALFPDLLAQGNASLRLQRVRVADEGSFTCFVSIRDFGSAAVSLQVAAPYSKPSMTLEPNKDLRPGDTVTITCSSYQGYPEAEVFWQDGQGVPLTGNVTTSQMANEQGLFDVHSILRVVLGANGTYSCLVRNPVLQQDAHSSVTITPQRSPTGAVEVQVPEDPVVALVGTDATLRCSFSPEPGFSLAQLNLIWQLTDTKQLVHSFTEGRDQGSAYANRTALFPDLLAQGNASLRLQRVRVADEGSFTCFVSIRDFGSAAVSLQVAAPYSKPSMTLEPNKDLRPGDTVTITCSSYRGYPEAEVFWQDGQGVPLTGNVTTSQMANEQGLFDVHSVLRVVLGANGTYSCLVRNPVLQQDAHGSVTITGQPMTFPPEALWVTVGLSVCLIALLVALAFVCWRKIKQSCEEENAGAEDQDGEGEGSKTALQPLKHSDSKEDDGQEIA

Row | Binder | binding in a display sort
1 | B1 | not found
2 | B2 | not found
3 | B3 | not found
4 | B4 | not found
5 | B5 | not found
6 | B6 | not found
7 | B7 | not found
8 | B8 | not found
9 | B9 | not found
10 | B10 | not found
11 | B11 | not found
12 | B12 | not found
13 | B13 | not found
14 | B14 | not found
15 | B15 | not found
16 | B16 | not found
17 | B17 | not found
18 | B18 | not found
19 | B19 | not found
20 | B20 | not found
